Screening data from PubChem BioAssay.
Shown is part of a subset that was picked to be rich in hits.
Shiga inhibitor: A qHTS for Small Molecule Inhibitors of Shiga Toxin; Vero cells, Shiga toxin protein synthesis inhibition reporter; inhibition, % at 38.7 µM; 290,000 tested, 9.2% active; in the data active = inhibition mostly above about 28%, no sharp cut-off; inactive = mostly below about 43%
Tb PYK inh: qHTS of Trypanosoma Brucei Inhibitors; TbPYK enzyme, Kinase-Glo Plus ATP luminescence, 45 min; Potency, µM (top dose mostly 76.8 µM), most hits filed as inhibitors; 410,000 tested, 0.12% active; AID 624173, 2012; also: nearly all actives have a fitted effect of over 50% in size
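Quantitative HTS: titrated library compounds versus trypanosomal pyruvate kinase in TEA buffer (pH 7.2) containing KCl, MgCl2, BSA and Tween-20. Reactions were initiated with ADP, 130 uM final. Kinase-Glo Plus luminescence was read after 45 min at RT.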
Sm TGR block: qHTS Assay for the Inhibitors of Schistosoma Mansoni Peroxiredoxins; Schistosoma mansoni thioredoxin glutathione reductase (TGR), Q962Y6; purified TGR, DTNB reduction, TNB absorbance 405 nm; Potency, µM (top dose mostly 114 µM), actives largely listed as inhibitors; 360,000 tested, 3% active; also: nearly all actives have a fitted effect of over 60% in size
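Kinetic colorimetric format: TGR-catalysed, NADPH-driven DTNB reduction monitored via TNB absorbance. Enzyme dispensed at 20 nM; compound exposure 15 min at room temperature before reaction start.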
LmPK inhibitor: qHTS Assay for Inhibitors of Leishmania Mexicana Pyruvate Kinase (LmPK) | Q27686 | AID 1721, 2009 | 290,000 tested, 0.37% active | purified LmPK, Kinase-Glo ATP luminescence, 1 h | Potency, µM (titrated, usually from 57.5 µM), most hits filed as inhibitors
Target sequence (Q27686 whole entry, looked up): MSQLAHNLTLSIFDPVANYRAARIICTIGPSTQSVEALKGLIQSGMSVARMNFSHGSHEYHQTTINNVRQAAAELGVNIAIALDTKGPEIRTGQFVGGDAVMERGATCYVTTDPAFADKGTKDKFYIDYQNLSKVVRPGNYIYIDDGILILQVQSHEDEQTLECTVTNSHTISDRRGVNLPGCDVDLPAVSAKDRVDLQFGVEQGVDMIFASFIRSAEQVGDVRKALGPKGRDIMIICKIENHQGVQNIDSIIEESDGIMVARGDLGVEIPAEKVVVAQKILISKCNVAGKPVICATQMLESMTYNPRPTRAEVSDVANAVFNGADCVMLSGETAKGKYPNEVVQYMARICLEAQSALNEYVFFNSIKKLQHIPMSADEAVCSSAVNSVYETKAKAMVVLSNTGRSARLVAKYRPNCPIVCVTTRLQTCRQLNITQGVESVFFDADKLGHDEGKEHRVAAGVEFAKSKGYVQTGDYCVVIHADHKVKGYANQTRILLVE
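In 50 mM imidazole pH 7.2 with 7 mM MgCl2, LmPK (0.1 nM) turned over PEP (0.5 mM) and ADP (0.1 mM) for 1 h at room temperature. Luciferase read-out of ATP.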
Giardia FBPA inh: qHTS Assay for Inhibitors of Fructose-1,6-bisphosphate Aldolase from Giardia Lamblia; 290,000 tested, 0.71% active; purified Giardia FBPA; A8B2U2; Potency, µM (series often up to 59.6 µM), actives largely listed as inhibitors; also: nearly all actives have a fitted effect of over 55% in size
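Giardia FBPA (40 nM reagent) was preincubated 10 min at RT with compound (up to 57.5 uM final), then substrate plus GAPDH/TPI/NAD/arsenate coupling system with diaphorase/resazurin was added; resorufin fluorescence (525/598 nm) was read after 20 min.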
CHX counter: Cycloheximide Counterscreen for Small Molecule Inhibitors of Shiga Toxin | 300,000 tested, 12% active | max response, % | cell reporter, cycloheximide protein synthesis inhibition counterscreen; in the data active = max response mostly above about 13%, no sharp cut-off; inactive = mostly below about 14%; also: read at 38.3 µM for the half of the compounds with a filed dose
A number is an active result; n = inactive; u = inconclusive; x = no result shown; [ ] = another dose, or the depositor's remark. Unless noted, calls follow the shape of the dose curve; as a rule, active = well fitted curve in the direction sought with a large enough effect; inconclusive = small, poorly fitted or top-dose-only effect, or another doubt; inactive = no such curve, though single readings can be large; an effect the other way counts as inactive or inconclusive.

SMILES	Shiga inhibitor	Tb PYK inh	Sm TGR block	LmPK inhibitor	Giardia FBPA inh	CHX counter
CCCOc1ccc(CN(C(=O)c2nc(SC(C)C)ncc2Cl)C2CCS(=O)(=O)C2)cc1 (centres undefined)	x	n	n	x	x	x
Cc1cc(C)c(NC(=O)/C=C\C(=O)O)c(Cl)c1	n	n	35µM	n	n	n
COc1cccc(OCc2cc(C(=O)NCc3ccc4c(c3)OCO4)no2)c1	48	n	n	n	x	44
O=c1c2ccccc2nnn1CSc1ccccc1	92	n	n	u	n	45
CC(C)(Sc1cc(C(C)(C)C)c(O)c(C(C)(C)C)c1)Sc1cc(C(C)(C)C)c(O)c(C(C)(C)C)c1	n	n	n	n	n	n
S=C(NN=C1C2CC3CC(C2)CC1C3)Nc1ccccc1	146	n	n	n	u	53
S=C(NCc1ccccc1)NNc1ccccc1	n	n	u	n	u	n
CCOc1cc(CNC(=O)c2ccc3nc(C(C)C)oc3c2)cc(OCC)c1OCC	x	n	n	x	x	x
Cc1cc(C)c(C#N)c(SCC(=O)c2ccc(Cl)cc2Cl)n1	n	n	n	n	n	n
COc1ccc(/C=C2\CCc3ccccc3C2=O)cc1OC	139	n	n	n	n	52
CN1CCN(c2ccnc(-c3ccoc3)n2)CC1	x	x	x	x	n	x
CCOc1ccc(-c2cnc(NCc3ccc(OC)cc3OC)n2C)cc1	x	n	n	x	x	x
CC(C)c1nc2ccc(C(=O)NCc3ccc(F)cc3)cc2o1	x	n	n	x	x	x
CS(=O)(=O)N1CCN(c2ccc([N+](=O)[O-])cc2C(F)(F)F)CC1	n	u	n	n	n	8.9
COCCCn1c(SCC(=O)OC2CCCCC2)nnc1-c1ccco1	n	n	u	n	n[12.9 µM]	17.0
Cc1ccc(NC(=O)Nc2cc(S(C)(=O)=O)ccc2Cl)cc1	78	n	n	n	n	36
COc1ccccc1CNC(=O)C1(NC(=O)Nc2ccc(C)cc2)CCCCC1	n	n	n	n	n	n
CCOC(=O)N1CCC(NC(=O)c2cnn(-c3cccc(F)c3)c2-n2cccc2)CC1	x	n[15.4 µM]	n	x	x	x
COc1ccc(/C=C2\SC(=S)N(C(Cc3ccccc3)C(=O)O)C2=O)cc1 (centres undefined)	n	n	n	n	n	n
COc1cc(CCC(=O)Nc2ncc(C)s2)cc(OC)c1OC	n	n	n	n	n	n
CCn1nc(NC(=O)c2ccco2)c2cc3ccccc3nc21	n	n	n[11.4 µM]	n	n	n
O=c1nc(NCc2ccco2)sc2ncccc12	n	n	n	n	n	n
CC1Oc2ccccc2N(CC(=O)NCc2ccccc2)C1=O (centres undefined)	105.3	n	n	n	n	31.3
COc1ccc(C(=O)c2ccc(OC)c(Br)c2)cc1Br	n	n	10µM	n	n	n
CCn1c(COc2ccccc2C)nc2ccccc21	39	n	n	n	n	33
SMILES	Shiga inhibitor	Tb PYK inh	Sm TGR block	LmPK inhibitor	Giardia FBPA inh	CHX counter
Cc1nc2ccc(NC(=O)c3cc(Cl)ccn3)cc2s1	81.6	n	n	n	n	61.7
Cc1ccc(C2C3=C(CC(C)(C)CC3=O)NC3=C2C(=O)c2ccccc23)cc1 (centres undefined)	n	n	n	n	n	n
Cc1cc(N2CCCCC2)nc2ccc(NC(=O)/C=C/c3ccccc3OC(C)C)cc12	x	n	n	x	x	x
C(=C\c1ccco1)/c1ccc2ccccc2n1	52.0	u	7.94µM	u	n	38.0
COc1ccc2oc(=N)c(C(=O)Nc3cccc(C)c3C)cc2c1	49.3	n	n	n	n	30.4
CC(C)Oc1ccc(CCc2n[nH]c(=S)n2-c2ccccc2)cc1	n	u	n	14.1µM	n	n
O=C(Nc1ccc(N2CCCC2)cc1)c1ccc(Br)o1	70.5	n	n	n	n	58.5
COc1ccc(C(=O)Nc2ccc3c(c2)OCCO3)cc1S(=O)(=O)N1CCOCC1	x	n	n	x	x	x
CN(C)c1ccc(-c2ccnc3c2CC(C)(C(=O)NCc2ccc(F)c(F)c2)O3)cc1 (centres undefined)	x	n	x	x	x	x
O=C(NCc1ccc(-c2nc3ccccc3s2)cc1)c1cc2ccccc2o1	48.4	n	n	n	n	19.8
COc1ccc(-c2ccc3c(n2)CCCN3C[C@H](O)CN2CCCc3nc(C)c(C)cc32)cc1	x	x	x	x	n[12.9 µM]	x
CC(C)Nc1cc(N2CCCC2)ccc1[N+](=O)[O-]	n	n	n	n	x	n
CC(C)(C)c1ccc(-c2noc(CCC(=O)Nc3cccc(Cl)c3)n2)cc1	x	n	n	x	x	x
COc1ccc(N(CC(=O)NCCc2ccccc2)S(=O)(=O)c2ccccc2)c(OC)c1	x	n	n	x	x	x
CCOc1ccc(C(=S)N2CCCC2)cc1	88	n	n	n	n	14
COc1ccc(CN2C(=O)N(c3ccc(F)cc3)C(=O)C2CC(=O)Nc2cc(OC)cc(OC)c2)cc1 (centres undefined)	x	n	n	x	x	x
COc1ccc(N=C2C(=Nc3ccc(OC)cc3)N(c3ccc(OC)cc3)C(=S)N2C(=O)c2ccc(OC)cc2)cc1	41.7	n	n	n	n	14.3
COc1ccccc1CNC(=O)CSc1nc(=O)[nH]c2c1CCCC2	x	n	n	x	x	x
COCCCn1c(SCC(=O)NC2CCCC2)nnc1-c1ccco1	n	n	39.8µM	n	n	n
Cc1noc(C)c1-c1nccc(NCc2cccs2)n1	x	x	x	x	n	x
O=C(N/N=C/c1ccc(Br)o1)c1ccc2c(c1)OCCO2	101	n	n	n	n	57
Cc1cc(C)cc(NCc2cc3c(cc2[N+](=O)[O-])OCO3)c1	n	n	n	n	n	n
CN(C)c1ccc(C(=S)N2CCNCC2)cc1	n	n	n	n	n	n
Cc1nc2ccc(NC(=O)c3cc([N+](=O)[O-])cc([N+](=O)[O-])c3Cl)cc2s1	n	n	0.501µM	n	n	n
O=C1OCC2=C1C(c1ccccc1)CC(=O)N2c1ccccc1 (centres undefined)	n	n	n	n	n	n
CCOC(=O)CC(=O)CSc1nc2c(c(-c3cccs3)c1C#N)CCC2	n	n	n	n	n	n
Cn1c(=O)oc2cc(S(=O)(=O)Nc3ccc4c(c3)OCO4)ccc21	n	n	n	n	n	13.8
